Pol iota inh – qHTS for Inhibitors of Polymerase Iota; Pol iota fluorescent replication assay, 10 min; AID 588590, 2011; Potency, µM (top dose mostly 115 µM), inactives show at the top dose activity, negative = inhibition, most hits filed as inhibitors; 390,000 tested, 1% active
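Pol iota at 10 nM preincubated 15 min with compounds at room temperature; reaction started with fluorescent substrate, 50 nM final. Fluorescence read kinetically at 0 and 10 min; buffer-only wells as negative control.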
FEN1 inh – qHTS Assay for the Inhibitors of Human Flap endonuclease 1 (FEN1); Recombinant FEN1 flap cleavage, fluorescence, 15 min; 390,000 tested, 0.35% active; Potency, µM (highest dose often 114 µM), for inactives: top-dose activity change, negative = inhibition, hits mostly inhibitors; P39748; also: % is scaled to controls: 0 for no effect and ±100 for the full control effect; nearly all actives have a fitted effect of over 65% in size
Target sequence (P39748 whole entry, looked up): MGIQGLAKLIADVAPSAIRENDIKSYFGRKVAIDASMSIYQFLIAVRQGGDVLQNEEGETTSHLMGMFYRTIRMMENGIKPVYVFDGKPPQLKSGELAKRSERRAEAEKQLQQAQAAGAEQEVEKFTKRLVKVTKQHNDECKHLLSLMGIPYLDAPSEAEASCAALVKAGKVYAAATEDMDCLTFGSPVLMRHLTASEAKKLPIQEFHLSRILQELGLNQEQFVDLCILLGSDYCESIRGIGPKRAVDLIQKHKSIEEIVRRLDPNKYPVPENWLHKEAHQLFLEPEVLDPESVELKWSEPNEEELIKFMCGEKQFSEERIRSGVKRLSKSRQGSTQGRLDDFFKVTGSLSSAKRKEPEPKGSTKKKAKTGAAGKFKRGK
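In this screen, 50 nM flap DNA substrate was added to 10 nM FEN1 pretreated with compound for 15 min at room temperature; cleavage was followed with reads at 0 and 15 min, and Hill fitting gave concentration–response parameters.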
Pol kappa inh – qHTS for Inhibitors of Polymerase Kappa | purified Pol kappa, fluorescent DNA synthesis assay, 10 min | 400,000 tested, 0.53% active | DNA polymerase kappa (Homo sapiens), Q9UBT6 | Potency, µM (series often up to 107 µM), without a hit: at the highest dose activity, negative = inhibition, usual class: inhibitors; also: % is scaled to controls: 0 for no effect and ±100 for the full control effect
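Here, compound and 10 nM enzyme are combined for 15 min at room temperature; adding 50 nM substrate (final) starts DNA synthesis, tracked by fluorescence at 0 and 10 min against buffer-only wells.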
POLH inh – qHTS for Inhibitors of Polymerase Eta; DNA polymerase eta (Homo sapiens), Q9Y253; recombinant Pol eta, fluorescent DNA replication assay; Potency, µM (series often up to 114 µM), for the others: at the highest dose activity change, negative = inhibition, usual class: inhibitors; 390,000 tested, 1.2% active; AID 588591, 2011; also: % is scaled to controls: 0 for no effect and ±100 for the full control effect
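Pol eta at 10 nM preincubated with compounds 15 min at room temperature; reaction started with fluorescent substrate (50 nM final) and read kinetically at 0 and 10 min.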
WRN inhibitor – qHTS for Inhibitors of WRN Helicase. Bifunctional 3'-5' exonuclease/ATP-dependent helicase WRN (Homo sapiens), Q14191. WRN helicase unwinding, fluorescent forked duplex, kinetic. Potency, µM (highest dose often 114 µM), for inactives: at the highest dose activity change, negative = inhibition, usual class: inhibitors. 360,000 tested, 0.46% active. AID 651768, 2012; also: % is scaled to controls: 0 for no effect and ±100 for the full control effect; nearly all actives have a fitted effect of over 55% in size
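Screening of the MLSMR collection measured strand separation of a quenched forked DNA duplex (100 nM) by 20 nM WRN with 2 mM ATP, all final. Compounds were preincubated with enzyme 15 min at room temperature.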
Pol beta inh – qHTS Assay for Inhibitors of DNA Polymerase Beta | P06746 | Pol beta primer extension/strand displacement, fluorescence kinetic | Potency, µM (doses to about 114 µM), for inactives: at the highest dose activity change, negative = inhibition, hits mostly inhibitors | 340,000 tested, 1.3% active; also: % is scaled to controls: 0 for no effect and ±100 for the full control effect
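Enzyme-only controls used 10 nM Pol beta; buffer lacking enzyme served as negative control. Compound preincubated 15 min, then 50 nM substrate added; 0 and 10 min reads at room temperature.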
An asterisk follows results filed as active; ? = inconclusive; . = no result shown; ! = a repeat was not active; [ ] = remark or other dose. This is a sample that favours compounds with a hit; in the whole collection about 2.4% have one here. Calls follow the shape of the dose curve; as a rule, active = well fitted curve in the direction sought with a large enough effect; inconclusive = small, poorly fitted or top-dose-only effect, or another doubt; inactive = no such curve, though single readings can be large; an effect the other way counts as inactive or inconclusive. Potency is read from the fitted curve at half-maximal effect.

SMILES	Pol iota inh	FEN1 inh	Pol kappa inh	POLH inh	WRN inhibitor	Pol beta inh
O=C(CC1Nc2ccccc2NC1=O)c1ccccc1 (configuration not stated)	.	.	.	.	.	-7%
O=C1CC(c2ccco2)Sc2nc3ccccc3n21 (configuration not stated)	20µM*	-12%	50µM*	7%	?	-2%
O=C(O)COc1ccc(/C=N/n2c(COc3ccccc3)nc3ccccc3c2=O)cc1	8%	5%	-12%	-1%	-32%	3%[57.1 µM]
O=C(NCc1ccco1)c1cccn2c(=O)c3cc4ccccc4cc3nc12	.	.	.	.	.	14µM*
CCOC(=O)c1c[nH]c2cc(OCC(C)C)c(OCC(C)C)cc2c1=O	.	.	8%[19.4 µM]	.	.	.
O=S(=O)(O)c1cccc2cccc(Nc3ccccc3)c12	28µM*	?	?	20µM*	3%[11.6 µM]	.
O=C(O)C1CC(O)CN1c1nc(Cl)ccc1[N+](=O)[O-] (configuration not stated)	44%	3%	-25%	-1%	-1%	-23%
COc1ccc(NC(=O)CSc2nc(N)c(NC(=O)c3ccccc3F)c(=O)[nH]2)cc1	11%	0%	-12%	-7%	-14%	37%
c1ccc(CCNc2ccnc3cc4ccccc4cc23)cc1	81%	50µM*	-14%	-21%	-19%	22µM*
COc1ccc(C2=Nn3c(nnc3-c3ccccc3F)SC2)cc1OC1CCCC1	-10%	?	50µM*	-15%	.	.
Cc1c(N=C2N=C(NC(=O)c3ccc(F)cc3)c3ccccc32)c(=O)n(-c2ccccc2)n1C	?	13%	13µM*	?	-18%	-3%
COc1ccccc1N1CCN(C(=O)c2ccc3nc(-c4ccco4)c(-c4ccco4)nc3c2)CC1	?	-20%	-28%	-17%	-19%	28µM*
O=C(NCc1ccco1)c1nn2c(C(F)(F)F)cc(-c3cccs3)nc2c1Br	5%	1%	-10%	-15%	-38%	89µM*
CCOC(=O)c1cc2c(=O)n3ccccc3nc2n(Cc2ccco2)c1=NC(=O)c1ccccc1OCC	?	0%	-4%	-8%	-10%	1%
CC(=O)N1CCn2c3c(c(=O)c4cc(C)ccc42)CCC31 (configuration not stated)	22µM*	-9%	-22%	4%	-11%[57.1 µM]	-3%
CN1/C(=C\C(=O)COC(=O)Cn2nnc(-c3ccccc3)n2)C(C)(C)c2ccccc21	?	?	-23%	?	50µM*	?
Cc1ccccc1Nc1c(-c2ccc(Cl)cc2)nc2c(C)cccn12	-1%	-5%	5%	3%	.	-1%
CC1CCCCC1NC(=O)COC(=O)c1ccc(S(=O)(=O)NCc2ccco2)cc1 (configuration not stated)	?	-7%	?	?	-16%	?
O=C(NCc1ccco1)c1cc2nc(-c3ccc4c(c3)OCO4)cc(C(F)(F)F)n2n1	-5%	-4%	-30%	7%	-14%	79µM*
COc1cc(/C=C2\SC(=Nc3ccccc3OC)NC2=O)ccc1O	-10%	?	-10%	-26%	-11%	15%
CCOc1ccccc1NC(=O)Cn1c(=O)n(CCCC(=O)NCCOC)c(=O)c2cc(OC)c(OC)cc21	89µM*	-18%	?	-4%	.	37%
Cc1nc(NC(=O)COC(=O)/C=C/c2ccco2)c(Cl)cc1Cl	32µM*	-4%	71µM*	28µM*	-1%[11.6 µM]	.
C/C(=N\NC(=O)c1ccc(-c2ccccc2)cc1)C1C(=O)c2ccccc2C1=O	?	-16%	-5%	32µM*	?	-9%
C=CCSC1=N/C(=C\c2cc(OCC)c(OC(C)=O)c([N+](=O)[O-])c2)C(=O)S1	20µM*	56µM*	32µM*	?	16%	20µM*
O=C1OCCC1Sc1nc2ccccc2c(=O)n1-c1ccc(F)cc1 (configuration not stated)	87%	1%	-7%	9%	3%	-23%
SMILES	Pol iota inh	FEN1 inh	Pol kappa inh	POLH inh	WRN inhibitor	Pol beta inh
COc1ccc2c(c1)C1OCCC1C(c1ccco1)N2 (configuration not stated)	79µM*	1%	-19%	-4%	-4%	.
CCOc1ccc(-c2nn(-c3ccccc3)cc2/C=C2\SC(=S)N(C3CCS(=O)(=O)C3)C2=O)cc1 (configuration not stated)	14%	-1%	-21%	4%	2%	23%
CCNc1ccccc(C(=O)/C=C/c2ccc3c(c2)OCO3)c1=O	?	?	25µM*	10µM*	56µM*	56µM*
CCC(=O)Nc1ccc(C(=O)N/N=C/c2ccc([N+](=O)[O-])cc2)cc1	1%	-10%	6%	-12%	-2%	?
NC(=O)C1CN(S(=O)(=O)c2ccc(Cl)cc2F)c2ccccc2O1 (configuration not stated)	10%	-16%	2%	-20%	7%	63µM*
O=C(Oc1coc(CSc2nnc(NC(=O)C3CC3)s2)cc1=O)c1c(F)cccc1F	?	-20%	-43%	?	-17%	20µM*
CCOC(=O)c1cc(OCc2csc(-c3ccccc3)n2)cc(C(=O)OCC)c1	-9%	2%	-14%	.	.	.
CC(=O)c1c(C)[nH]c(C(=O)OC(C)C(=O)Nc2ccc(C)c(S(=O)(=O)N3CCOCC3)c2)c1C (configuration not stated)	-15%	-2%	-2%	-6%	4%	.
COc1cccc(=O)c2c(C)n(C)c(C)c12	40µM*	-2%	?	?	-28%	25µM*
CCCSc1oc(-c2ccco2)nc1S(=O)(=O)c1ccc(Cl)cc1	?	-10%	-18%	-5%	.	-19%
COc1ccc(S(=O)(=O)CC(=O)c2cc3cccc(C)c3oc2=O)cc1	?	-3%	-25%	50µM*	-28%	?
COc1cc(N)c(Cl)cc1C(=O)N[C@H]1CCN(CCCOc2ccc(F)cc2)C[C@@H]1OC	.	.	-8%[19.4 µM]	.	.	.
O=C(Cc1cccs1)Nc1nnc(SCC(=O)NC2CCCCC2)s1	?	1%	-31%	?	-18%	?
COc1ccc(CNc2ncnc3ccc(-c4ccccc4C#N)cc23)c(OC)c1	.	.	40µM*	.	.	.
Cc1oc(-c2ccccc2Cl)nc1CS(=O)(=O)CC(=O)NCc1ccc(F)cc1	0%	-11%	-3%	-16%	.	4%
COc1ccc2nc3cccc(OC)c3nc2c1	49%	?	-14%	?	0%[11.6 µM]	40µM*
Cc1cccc(OCC(=O)Nc2cc(-c3nc4cc(Cl)ccc4o3)ccc2C)c1	-11%	15%	-12%	.	.	.
O=C1CSC(=S)N1/N=C/c1c(F)cccc1F	?	-6%	-12%	-18%	-16%	10%
